Measurements published in PubChem BioAssay (NCATS).
Where “and” joins values, the source holds several entries; their conditions need not be identical. Identical values can stand only once. Records with an inconclusive call do not appear. Entries that show only a call come without a potency. Calls of active or inactive are those of the source. Unless noted, calls come from the whole dose curve.

How the values were obtained:
[1] = target: Glucocorticoid receptor (Homo sapiens) (UniProt P04150); assay: qHTS assay for small molecule antagonists of glucocorticoid receptor signaling (AID 588533; active = well fitted inhibition curve with a large enough effect in the signal ratio, with a control signal flat, not every such curve was filed as active; the % refers to the signal ratio;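 note: cells stimulated with 2 nM dexamethasone as agonist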)
Outline: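 Antagonist-mode qHTS: compound titrations added to GRE-bla HeLa cells, then dexamethasone 2 nM final; 18 h, 37 C. CCF4 FRET fluorescence normalized to dexamethasone and DMSO; IC50 from Hill fit.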

[2] = qHTS assay for small molecule agonists of retinoid X receptor alpha signaling (AID 588544); details: HEK293T RXRa-UAS-bla, beta-lactamase reporter, 18 h; 530 nm emission
[3] = target: Retinoic acid receptor RXR-alpha (Homo sapiens) (UniProt P19793); assay: as above
[4] = qHTS assay for small molecule antagonists of retinoid X receptor alpha signaling (AID 588546; active = well fitted inhibition curve with a large enough effect in the signal ratio, with a control signal flat, not every such curve was filed as active; the % refers to the signal ratio;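 note: cells stimulated with 9-cis-retinoic acid as agonist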); details: HEK293T RXRa-UAS-bla, beta-lactamase ratio, antagonist mode; measured here: W530 green channel, cytotoxicity proxy
Outline: (§1)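 Beta-lactamase reporter inhibition, read as CCF4 fluorescence ratio (ex 405, em 460/530 nm) after 2 h at RT. HEK293T UAS-bla cells, 2500/well, were stimulated with 9-cis-RA at 500 or 100 nM final alongside test compound for 18 h at 37 C.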

[5] = target: Retinoic acid receptor RXR-alpha (Homo sapiens) (UniProt P19793); assay: as above; details: HEK293T RXRa-UAS-bla, beta-lactamase ratio, antagonist mode
Outline: as §1

[6] = target: Thyroid hormone receptor beta (Homo sapiens) (UniProt P10828); assay: qHTS assay for small molecule antagonists of thyroid hormone receptor beta signaling (AID 588547; active = well fitted inhibition curve with a large enough effect in the signal ratio, with a control signal flat, not every such curve was filed as active; the % refers to the signal ratio;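 note: cells stimulated with 0.4 nM T3 agonist during compound exposure; series mostly up to about 77 µM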); details: TR-UAS-bla HEK293, beta-lactamase ratio, antagonist mode, 18 h
Outline: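 TR-UAS-bla GripTite HEK293 cells in 2% charcoal/dextran FBS medium were preincubated 4 h at 37 C, given compound (0.59 nM to 92 uM) plus 0.4 nM T3 (final) for 18 h, then CCF4 for 2 h at RT; Hill fit gave IC50.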

[7] = target: Voltage-gated inwardly rectifying potassium channel KCNH2 (Homo sapiens) (UniProt Q12809); assay: qHTS Assay for Small Molecule Inhibitors of the Human hERG Channel Activity (AID 588834; active = well fitted curve in the direction sought with a large enough effect; an effect the other way counts as inactive or inconclusive;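 note: top concentration of the series differs between compounds; lower thallium flux fluorescence means stronger hERG block; nearly all actives have a fitted effect of over 50% in size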)
Outline: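 U2OS cells transduced with hERG via BacMam (MOI ~100), plated 2000/well, loaded with FluxOR thallium dye, compound ~10 min, then stimulation buffer; fluorescence decrease read kinetically; AC50 from Hill fits.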

[8] = target: Luciferin 4-monooxygenase (Photinus pyralis) (UniProt P08659); assay: Biochemical firefly luciferase enzyme assay for NPC (AID 624030; active = well fitted curve in the direction sought with a large enough effect; an effect the other way counts as inactive or inconclusive; note: nearly all actives have a fitted effect of over 70% in size; note: potency is the fitted concentration of half-maximal effect)
Outline: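 Counter-screen for direct inhibition of the luciferase enzyme by approved-drug library compounds, run at 10 nM enzyme in 50 mM Tris acetate (final). Luminescence was read within 5 min of enzyme-buffer addition and normalized to PTC124 versus DMSO (0%).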

[9] = qHTS assay for small molecule antagonists of peroxisome proliferator-activated receptor delta signaling (AID 588535); details: HEK293T PPARd-UAS-bla, beta-lactamase FRET ratio, 18 h; 460 nm channel;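 note: cells co-treated with a PPAR-delta agonist as stimulator during compound exposure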
Outline: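 Reporter: UAS-bla under PPAR-delta response element, HEK293T host. Medium: 2% charcoal/dextran FBS. Dosing: titration, 18 hrs, 37 C. Detection: CCF4, 2 hrs RT, 405 ex/460 and 530 em.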

[10] = target: Peroxisome proliferator-activated receptor gamma (Homo sapiens) (UniProt P37231); assay: qHTS assay for small molecule agonists of peroxisome proliferator-activated receptor gamma signaling (AID 588536; active = well fitted curve in the direction sought with a large enough effect in the signal ratio, with a control signal flat, not every such curve was filed as active; the % refers to the signal ratio)
Outline: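 Ratiometric blue/green fluorescence (405 nm excitation; 460 and 530 nm emission) from CCF4-loaded HEK293 reporter cells serves as signal. Exposure to test compounds lasts 16 h at 37 C in medium containing 1% charcoal/dextran-treated serum.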

[11] = target: Peroxisome proliferator-activated receptor gamma (Homo sapiens) (UniProt P37231); assay: qHTS assay for small molecule antagonists of peroxisome proliferator-activated receptor gamma signaling (AID 588537; active = well fitted inhibition curve with a large enough effect in the signal ratio, with a control signal flat, not every such curve was filed as active; the % refers to the signal ratio;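 note: reporter cells co-stimulated with 50 nM rosiglitazone agonist during compound treatment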)
Outline: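 We seeded GeneBLAzer HEK293 reporter cells at 3000 per well, allowed 6-6.5 h attachment at 37 C, then co-treated with test compound titrations and 50 nM rosiglitazone overnight (16 h). Inhibition was quantified from 460/530 nm emission ratios.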

[12] = target: Vitamin D3 receptor (Homo sapiens) (UniProt P11473); assay: qHTS assay for small molecule antagonists of vitamin D receptor signaling (AID 588541);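 note: receptor activated by calcitriol during compound treatment; series mostly up to about 77 µM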
Outline: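 VDR-UAS-bla HEK293T cells (2000/well, 2% charcoal-stripped FBS) were treated with titrated compounds plus 1-alpha,25-dihydroxyvitamin D3 (50 nM or 3 nM final) for 16 h at 37 C. CCF4 beta-lactamase fluorescence was read; Hill fits gave IC50.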

[13] = target: Vitamin D3 receptor (Homo sapiens) (UniProt P11473); assay: qHTS assay for small molecule agonists of vitamin D receptor signaling (AID 588543)
Outline: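 GeneBLAzer VDR-UAS-bla HEK293T cells in 2% charcoal-stripped FBS medium were dosed with compound titrations for 16 h at 37 °C; CCF4 β-lactamase readout (405 nm ex, 460/530 nm em). EC50 and efficacy from Hill fits, normalized to 50 nM calcitriol (100%) and DMSO (0%).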

[14] = target: Thyroid hormone receptor beta (Homo sapiens) (UniProt P10828); assay: qHTS assay for small molecule agonists of thyroid hormone receptor beta signaling (AID 588545)
Outline: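 Beta-lactamase reporter activity under TR response element control is measured in HEK 293 cells after 18 hrs compound exposure. Signal is ratiometric CCF4 fluorescence, 460/530 nm.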

[15] = S16 Schwann cell PMP22 intronic element firefly luciferase assay (AID 624032; active = well fitted curve in the direction sought with a large enough effect; an effect the other way counts as inactive or inconclusive; note: series mostly up to about 58 µM; nearly all actives have a fitted effect of over 30% in size)
Outline: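 Rat S16 Schwann cells stably carrying a PMP22 intronic element-driven Fluc reporter were seeded overnight, then exposed to compounds for 24 h at 37 °C. Luminescence was normalized to PTC124 (positive control) and DMSO (0% activity).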

[16] = S16 Schwann cell PMP22 intronic element beta-lactamase assay (AID 624044); note: nearly all actives have a fitted effect of over 15% in size
Outline: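 Rat S16 Schwann cells with beta-Lac driven by a PMP22 intronic element, compound-treated 24 h at 37 °C. LiveBLAzer FRET B/G read: 460 nm normalized to potassium clavulanate vs DMSO; 535 nm FRET as viability; concentration-effect curves classified.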

[17] = S16 Schwann cell viability assay (CellTiter-Glo assay) (AID 624031; active = well fitted curve in the direction sought with a large enough effect; an effect the other way counts as inactive or inconclusive;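 note: cellular ATP luminescence as a viability measure; series mostly up to about 58 µM; nearly all actives have a fitted effect of over 70% in size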)
Outline: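 CellTiter-Glo ATP luminescence counter-screen in untransfected S16 rat Schwann cells, 24h compound exposure at 37 degree Celsius after overnight seeding (500-750 cells/well); response scaled between cell-free wells and DMSO (0% activity), curves classed by r2 and magnitude.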

[18] = target: Glutaminase kidney isoform, mitochondrial (Homo sapiens) (UniProt O94925); assay: qHTS for Inhibitors of Glutaminase (GLS): LOPAC Validation (AID 624146; active = well fitted curve in the direction sought with a large enough effect; an effect the other way counts as inactive or inconclusive; note: nearly all actives have a fitted effect of over 60% in size; note: potency is the fitted concentration of half-maximal effect)
Outline: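 Glutamate formation by hKGA was monitored fluorometrically using coupled glutamate oxidase, HRP and Amplex Red. Substrate was added as 1 mM L-glutamine solution; incubation was 30 min at RT after an initial read.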

[19] = qHTS of Trypanosoma Brucei Inhibitors: LOPAC Validation (AID 624147; active = well fitted curve in the direction sought with a large enough effect; an effect the other way counts as inactive or inconclusive)
Outline: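 T. brucei PYK with substrate was exposed to pin-transferred compounds across a concentration series, then started with 130 uM ADP (final). After 45 min at room temperature, Kinase-Glo Plus luminescence was read, normalized and curve-fitted.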

Sequence of Glutaminase kidney isoform, mitochondrial (Homo sapiens) (O94925 whole entry, looked up, canonical isoform): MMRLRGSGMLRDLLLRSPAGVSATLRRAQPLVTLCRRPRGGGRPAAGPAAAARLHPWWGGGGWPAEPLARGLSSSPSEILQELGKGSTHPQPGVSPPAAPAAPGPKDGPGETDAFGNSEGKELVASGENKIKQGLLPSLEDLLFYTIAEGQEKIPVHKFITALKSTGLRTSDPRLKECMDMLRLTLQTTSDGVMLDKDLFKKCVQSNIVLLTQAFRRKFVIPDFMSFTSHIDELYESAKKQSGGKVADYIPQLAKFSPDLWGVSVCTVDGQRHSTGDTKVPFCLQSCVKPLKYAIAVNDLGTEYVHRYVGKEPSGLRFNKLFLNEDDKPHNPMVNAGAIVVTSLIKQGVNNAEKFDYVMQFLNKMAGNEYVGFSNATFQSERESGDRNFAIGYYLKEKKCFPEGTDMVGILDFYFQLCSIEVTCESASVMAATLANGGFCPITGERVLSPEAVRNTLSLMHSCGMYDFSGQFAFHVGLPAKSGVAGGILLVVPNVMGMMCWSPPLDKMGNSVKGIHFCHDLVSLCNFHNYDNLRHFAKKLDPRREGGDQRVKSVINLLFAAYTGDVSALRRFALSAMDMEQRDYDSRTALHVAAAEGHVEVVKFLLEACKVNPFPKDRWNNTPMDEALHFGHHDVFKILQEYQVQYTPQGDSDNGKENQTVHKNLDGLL
Sequence of Glucocorticoid receptor (Homo sapiens) (P04150 whole entry, looked up): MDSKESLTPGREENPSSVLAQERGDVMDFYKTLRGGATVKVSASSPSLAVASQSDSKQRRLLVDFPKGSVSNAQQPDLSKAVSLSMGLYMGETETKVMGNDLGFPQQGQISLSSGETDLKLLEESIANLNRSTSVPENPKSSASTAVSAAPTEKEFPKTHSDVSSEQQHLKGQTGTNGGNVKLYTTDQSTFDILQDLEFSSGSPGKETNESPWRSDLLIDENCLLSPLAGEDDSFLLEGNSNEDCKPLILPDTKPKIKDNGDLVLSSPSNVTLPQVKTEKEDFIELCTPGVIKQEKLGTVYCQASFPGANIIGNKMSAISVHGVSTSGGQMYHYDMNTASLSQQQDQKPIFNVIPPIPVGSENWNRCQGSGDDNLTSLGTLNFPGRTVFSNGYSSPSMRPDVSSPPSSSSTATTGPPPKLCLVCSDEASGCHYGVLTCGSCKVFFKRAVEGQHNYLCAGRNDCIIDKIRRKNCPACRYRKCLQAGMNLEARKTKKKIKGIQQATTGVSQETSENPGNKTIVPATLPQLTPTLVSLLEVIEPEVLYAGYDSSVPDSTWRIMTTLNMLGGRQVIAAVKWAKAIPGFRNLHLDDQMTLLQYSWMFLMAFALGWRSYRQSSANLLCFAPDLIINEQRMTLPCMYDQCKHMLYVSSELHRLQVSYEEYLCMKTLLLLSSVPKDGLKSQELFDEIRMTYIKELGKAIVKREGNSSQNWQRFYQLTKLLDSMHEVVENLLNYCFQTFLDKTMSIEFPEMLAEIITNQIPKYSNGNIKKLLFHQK
Sequence of Retinoic acid receptor RXR-alpha (Homo sapiens) (P19793 whole entry, looked up): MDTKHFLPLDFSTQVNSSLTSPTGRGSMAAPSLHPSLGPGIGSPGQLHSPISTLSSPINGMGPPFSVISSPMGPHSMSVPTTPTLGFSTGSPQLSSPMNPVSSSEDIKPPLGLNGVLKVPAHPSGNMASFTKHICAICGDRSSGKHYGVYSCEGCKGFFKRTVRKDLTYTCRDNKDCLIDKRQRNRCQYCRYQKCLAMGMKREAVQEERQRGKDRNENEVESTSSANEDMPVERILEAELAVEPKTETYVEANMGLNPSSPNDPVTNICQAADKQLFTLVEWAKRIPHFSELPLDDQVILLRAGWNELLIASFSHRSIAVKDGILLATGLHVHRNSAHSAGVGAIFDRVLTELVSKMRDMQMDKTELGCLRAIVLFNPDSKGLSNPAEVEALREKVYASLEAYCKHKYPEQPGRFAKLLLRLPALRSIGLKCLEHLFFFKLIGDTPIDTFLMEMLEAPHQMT
Sequence of Voltage-gated inwardly rectifying potassium channel KCNH2 (Homo sapiens) (Q12809 whole entry, looked up): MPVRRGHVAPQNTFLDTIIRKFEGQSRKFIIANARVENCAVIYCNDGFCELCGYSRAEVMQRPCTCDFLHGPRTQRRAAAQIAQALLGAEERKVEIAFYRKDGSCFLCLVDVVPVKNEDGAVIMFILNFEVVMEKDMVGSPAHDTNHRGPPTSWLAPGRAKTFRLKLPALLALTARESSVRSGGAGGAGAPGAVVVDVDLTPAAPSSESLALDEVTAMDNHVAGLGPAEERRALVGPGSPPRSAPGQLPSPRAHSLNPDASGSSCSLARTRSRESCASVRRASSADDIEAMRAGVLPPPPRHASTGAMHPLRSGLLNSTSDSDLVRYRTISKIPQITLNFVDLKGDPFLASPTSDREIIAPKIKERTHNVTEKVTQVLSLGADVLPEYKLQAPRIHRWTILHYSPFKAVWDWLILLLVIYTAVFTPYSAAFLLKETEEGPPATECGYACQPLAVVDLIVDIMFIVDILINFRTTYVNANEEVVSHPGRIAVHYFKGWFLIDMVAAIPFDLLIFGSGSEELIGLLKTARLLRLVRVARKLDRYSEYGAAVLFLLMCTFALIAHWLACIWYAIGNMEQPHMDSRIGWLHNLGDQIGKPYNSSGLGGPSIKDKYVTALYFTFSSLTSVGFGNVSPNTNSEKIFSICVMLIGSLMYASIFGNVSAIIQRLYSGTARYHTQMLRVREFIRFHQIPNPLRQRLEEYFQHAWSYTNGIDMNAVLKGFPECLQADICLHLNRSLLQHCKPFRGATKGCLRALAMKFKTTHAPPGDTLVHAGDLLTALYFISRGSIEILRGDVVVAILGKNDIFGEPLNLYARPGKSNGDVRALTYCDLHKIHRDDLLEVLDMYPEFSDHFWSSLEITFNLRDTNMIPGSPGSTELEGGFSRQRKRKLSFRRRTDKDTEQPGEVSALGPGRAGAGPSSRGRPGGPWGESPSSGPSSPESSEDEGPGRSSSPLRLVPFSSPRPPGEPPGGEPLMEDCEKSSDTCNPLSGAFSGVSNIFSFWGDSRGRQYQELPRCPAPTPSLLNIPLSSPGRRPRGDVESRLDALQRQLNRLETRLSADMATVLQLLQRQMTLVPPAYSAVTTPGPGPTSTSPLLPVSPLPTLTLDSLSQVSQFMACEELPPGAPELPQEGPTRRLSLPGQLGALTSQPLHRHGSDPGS
Sequence of Vitamin D3 receptor (Homo sapiens) (P11473 whole entry, looked up): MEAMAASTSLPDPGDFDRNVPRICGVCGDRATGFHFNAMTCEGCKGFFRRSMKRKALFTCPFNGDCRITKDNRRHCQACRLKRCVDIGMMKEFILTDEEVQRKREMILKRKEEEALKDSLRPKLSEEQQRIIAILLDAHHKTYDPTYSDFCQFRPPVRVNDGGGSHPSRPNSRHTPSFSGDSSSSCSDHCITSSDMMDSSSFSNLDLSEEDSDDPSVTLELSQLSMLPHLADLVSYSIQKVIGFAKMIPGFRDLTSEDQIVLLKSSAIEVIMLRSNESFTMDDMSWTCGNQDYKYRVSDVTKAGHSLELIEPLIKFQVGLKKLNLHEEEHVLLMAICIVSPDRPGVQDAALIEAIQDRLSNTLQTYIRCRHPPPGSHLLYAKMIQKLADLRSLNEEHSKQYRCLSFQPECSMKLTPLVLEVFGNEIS
Sequence of Luciferin 4-monooxygenase (Photinus pyralis) (P08659 whole entry, looked up): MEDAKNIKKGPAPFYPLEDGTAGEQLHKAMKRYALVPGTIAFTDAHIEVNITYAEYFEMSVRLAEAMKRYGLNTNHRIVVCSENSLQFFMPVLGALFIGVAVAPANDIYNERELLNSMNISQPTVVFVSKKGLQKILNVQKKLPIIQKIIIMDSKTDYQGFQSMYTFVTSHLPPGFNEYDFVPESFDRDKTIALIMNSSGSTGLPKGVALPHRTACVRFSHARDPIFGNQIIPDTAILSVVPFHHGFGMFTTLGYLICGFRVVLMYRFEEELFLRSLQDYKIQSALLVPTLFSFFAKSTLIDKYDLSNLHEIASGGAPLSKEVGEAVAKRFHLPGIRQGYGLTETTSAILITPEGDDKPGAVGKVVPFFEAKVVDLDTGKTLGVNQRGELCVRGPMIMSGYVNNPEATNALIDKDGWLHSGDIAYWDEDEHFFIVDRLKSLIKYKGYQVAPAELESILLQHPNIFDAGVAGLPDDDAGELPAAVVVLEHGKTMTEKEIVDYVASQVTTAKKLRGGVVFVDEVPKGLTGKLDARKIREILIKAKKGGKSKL
Sequence of Peroxisome proliferator-activated receptor gamma (Homo sapiens) (P37231 whole entry, looked up): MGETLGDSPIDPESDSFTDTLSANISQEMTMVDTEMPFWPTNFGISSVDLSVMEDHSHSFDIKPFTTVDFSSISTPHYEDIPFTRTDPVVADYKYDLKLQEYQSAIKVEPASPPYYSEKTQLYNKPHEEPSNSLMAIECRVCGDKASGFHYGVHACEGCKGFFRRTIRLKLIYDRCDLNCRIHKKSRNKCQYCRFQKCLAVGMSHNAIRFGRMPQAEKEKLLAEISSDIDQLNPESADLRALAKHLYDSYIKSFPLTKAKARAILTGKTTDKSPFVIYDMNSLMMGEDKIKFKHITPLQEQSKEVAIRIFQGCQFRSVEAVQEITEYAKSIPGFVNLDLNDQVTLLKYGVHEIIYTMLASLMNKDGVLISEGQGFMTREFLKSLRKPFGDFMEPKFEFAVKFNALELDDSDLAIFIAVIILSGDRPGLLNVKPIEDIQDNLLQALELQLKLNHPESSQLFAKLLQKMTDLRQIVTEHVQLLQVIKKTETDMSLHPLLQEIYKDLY
Sequence of Thyroid hormone receptor beta (Homo sapiens) (P10828 whole entry, looked up): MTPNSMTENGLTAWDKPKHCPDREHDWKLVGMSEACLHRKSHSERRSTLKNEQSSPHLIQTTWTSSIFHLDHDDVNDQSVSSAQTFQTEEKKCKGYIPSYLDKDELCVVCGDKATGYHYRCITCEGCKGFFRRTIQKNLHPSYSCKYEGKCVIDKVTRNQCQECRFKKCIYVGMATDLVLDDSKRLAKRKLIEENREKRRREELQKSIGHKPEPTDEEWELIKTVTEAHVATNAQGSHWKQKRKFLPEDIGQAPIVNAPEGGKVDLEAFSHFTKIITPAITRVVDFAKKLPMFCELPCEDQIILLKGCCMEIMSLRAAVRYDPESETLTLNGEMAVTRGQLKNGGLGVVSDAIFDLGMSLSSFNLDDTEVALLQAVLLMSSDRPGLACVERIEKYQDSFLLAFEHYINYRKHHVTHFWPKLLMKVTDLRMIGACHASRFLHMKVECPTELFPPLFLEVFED

| SMILES | Potency [1] | max response [2] | outcome [3] | max response [4] | max response [5] | activity change % (negative = inhibition) [6] | Potency [7] | Potency [8] | max response [9] | outcome [10] | Potency [11] | outcome [12] | outcome [13] | outcome [14] | Potency [15] | Potency [16] | Potency [17] | Potency [18] | Potency [19] |
| --- | --- | --- | --- | --- | --- | --- | --- | --- | --- | --- | --- | --- | --- | --- | --- | --- | --- | --- | --- |
| NCCO | inactive | -11.3% | inactive | -11.1% | 21.6% (inactive) | -5.7% (inactive) | inactive | inactive |  |  |  |  |  |  |  |  |  |  |  |
| O=C(O)c1cc(O)c(O)c(O)c1 |  | 4.26% | inactive | 3.69% | -2.74% (inactive) | -16.5% (inactive) | inactive | inactive | 19.5% | inactive | inactive | inactive | inactive | inactive | inactive | inactive |  |  |  |
| Nc1ccc(O)c(C(=O)O)c1 | inactive | -5.65% and -3.05% | inactive | 7.86% and -11.8% | 19.2% (inactive) and -15.8% (inactive) |  | inactive |  | 9.11% | inactive | inactive | inactive | inactive |  | inactive |  | inactive |  |  |
| O=C1CN(/N=C/c2ccc([N+](=O)[O-])o2)C(=O)N1 | inactive |  |  | 9.13% | 25.9% (inactive) |  | inactive | inactive |  |  |  | inactive | inactive | inactive |  |  | inactive |  |  |
| CC(C)NCC(O)COc1cccc2ccccc12 (configuration not stated) |  | 16.9% and 0.479% | inactive | 8.19% | -18.2% (inactive) | -9.73% (inactive) and -17.8% (inactive) |  |  | -13.8% and 28.5% | inactive | inactive | inactive | inactive | inactive |  |  |  | inactive |  |
| CC(C)OC(=O)c1cc(C(=O)OC(C)C)cc([N+](=O)[O-])c1 | inactive |  |  | -0.986% | -4.84% (inactive) | 6.57% (inactive) |  | inactive | 31.8% |  |  | inactive | inactive |  |  |  |  |  |  |
| Nc1ccn([C@@H]2O[C@H](CO)[C@@H](O)[C@@H]2O)c(=O)n1 |  |  |  |  |  |  | inactive |  |  |  |  |  |  |  |  |  |  |  |  |
| O=C(Nc1ccccc1)c1cc([N+](=O)[O-])ccc1Cl | inactive |  |  | -9.1% | -13.8% (inactive) | 9.48% (inactive) | inactive |  | 15.1% |  |  |  |  | inactive |  |  |  | inactive | inactive |
| c1cnc2c(c1)ccc1cccnc12 |  |  |  |  |  | -10.3% (inactive) | inactive |  | -78.3% |  |  |  | inactive |  |  |  |  |  | inactive |
| O=C(OCc1ccccc1)c1ccccc1 | inactive | 2.86% | inactive | -18.5% | -1.47% (inactive) | 12.6% (inactive) | inactive |  | 18.5% | inactive | inactive | inactive | inactive | inactive | inactive |  |  |  |  |
| C=CCCCCCCCCC(=O)O | inactive | -10% | inactive | -3.51% | -16.4% (inactive) | -5.71% (inactive) | inactive | inactive |  | inactive |  | inactive | inactive | inactive | inactive |  | inactive |  |  |
| Nc1ccc([N+](=O)[O-])cc1O |  | 5.77% | inactive | 3.08% and -8.59% | -3.43% (inactive) and -7.43% (inactive) | 10% (inactive) and 1.31% (inactive) | inactive | inactive | 4.75% and -17.9% |  |  | inactive | inactive | inactive |  |  |  |  |  |
| c1ccc2sc(SSc3nc4ccccc4s3)nc2c1 | inactive | 3.36% and -4.21% | inactive | -0.16% and -14.1% | 0.434% (inactive) and -6.61% (inactive) | 20.1% (inactive) and 3.58% (inactive) | inactive | inactive | 2.19% | inactive | inactive | inactive | inactive | inactive | inactive |  | inactive |  |  |
| Oc1ccccc1O |  | 7.41% | inactive |  |  | -12.3% (inactive) | inactive |  |  | inactive |  |  | inactive | inactive |  |  |  | 2 µM (active) | inactive |
| CN(C)CCC(c1ccc(Cl)cc1)c1ccccn1 (configuration not stated) | inactive | 8.67% | inactive | -0.244% | -3.52% (inactive) | -21.7% (inactive) |  | inactive |  | inactive |  |  |  | inactive |  |  |  | inactive | inactive |
| O=c1cc(-c2ccccc2)oc2ccccc12 |  | 18.8% | inactive | -11.8% | -22.5% (inactive) | -4.06% (inactive) and 9.92% (inactive) | inactive | 20.9 µM (active) | 43.6% | inactive |  | inactive | inactive | inactive |  |  |  |  |  |
| S=c1[nH]c2ccccc2s1 | inactive | -3.92% | inactive | 0.276% and 7.73% | 18% (inactive) and -15.5% (inactive) | -9.82% (inactive) and 10.5% (inactive) | inactive |  | 9.56% |  | inactive | inactive | inactive | inactive |  |  |  |  |  |
